# Experimental data published in PubChem BioAssay (EPA / NIEHS).
# Several values for one entry are separate records, joined by “and”; a condition that tells them apart may be missing. Equal values may be shown once. Records with an inconclusive call do not appear. Some structures have more than one record in an assay (separate samples or runs), and their calls can disagree. Activity calls are given as the source filed them. Rule for the calls, unless noted: active = hit-call score of the fitted dose curve at least 0.9, where 1 is the maximum; inactive = score below 0.9.
# Assays:
# [1] = CCTE_Shafer_MEA_dev_firing_rate_mean: CCTE's Neural Network Formation Assay for Mean Firing Rate, Shafer Lab (AID 2284031);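 note: curve fitted for loss of firing so AC50 reflects decreased mean firing rate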
# How it was run: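 Primary rat cortical neurons on 48-well MEA plates, exposed from plating day 0 with dosing renewed on DIV 5 and 9. Mean well firing rate over active electrodes, recorded days 5, 7, 9, 12, summarised as trapezoidal AUC.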
# [2] = CCTE_Shafer_MEA_dev_per_burst_spike_percent: CCTE's Neural Network Formation Assay for Percent of Spikes in a Burst, Shafer Lab (AID 2284032);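 note: fitted as a decrease in burst spike percentage below DMSO baseline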
# How it was run: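 Rat primary cortical neurons on 16-electrode MEA wells, dosed from plating day 0 for 12 days with renewal on DIV 5 and 9; spikes-in-bursts percentage averaged over bursting electrodes, collapsed as AUC across days 5, 7, 9, 12; loss direction versus DMSO.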
# [3] = CCTE_Shafer_MEA_dev_active_electrodes_number: CCTE's Neural Network Formation Assay for Number of Active Electrodes, Shafer Lab (AID 2284040; active = hit-call score of the fitted dose curve at least 0.9, where 1 is the maximum;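 note: potency for loss of active electrodes versus DMSO so lower counts are hits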)
# How it was run: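 Primary rat cortical neurons on 16-electrode MEA wells, exposed from day 0 through day 12 with compound renewed at DIV 5 and 9 feeds. Active electrodes (mean firing ≥5 spikes/min) counted at DIV 5, 7, 9, 12; trapezoidal AUC across days, loss-of-signal versus DMSO.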
# [4] = CCTE_Shafer_MEA_dev_burst_rate: CCTE's Neural Network Formation Assay for Burst Rate, Shafer Lab (AID 2284042);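 note: potency for loss of burst rate below DMSO control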
# How it was run: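 Primary rat cortical neurons on PEI-coated 48-well MEA plates (laminin added with cells at plating) (16 electrodes/well), exposed from plating to day 12, dosing renewed at DIV 5 and 9. Burst rate averaged over active electrodes, recorded DIV 5, 7, 9, 12, summarized as AUC; loss versus DMSO.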
# [5] = CCTE_Shafer_MEA_dev_burst_duration_mean: CCTE's Neural Network Formation Assay for Mean Burst Duration, Shafer Lab (AID 2284045)
# How it was run: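 Primary rat cortical neurons on 48-well 16-electrode MEA plates, exposed from day 0 with renewal at DIV 5 and 9; spontaneous activity recorded on days 5, 7, 9, 12. Well-mean burst duration across bursting electrodes, collapsed as trapezoidal AUC; DMSO baseline.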
# [6] = CCTE_Shafer_MEA_dev_interburst_interval_mean: CCTE's Neural Network Formation Assay for Mean Interburst Interval, Shafer Lab (AID 2284046);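 note: well-mean interburst interval of bursting electrodes as AUC over four recording days; curve fitted for decrease in interburst interval relative to DMSO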
# How it was run: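 Recordings on days 5, 7, 9 and 12 give well-mean interburst interval across actively bursting electrodes, summarized as area under the curve. Cultures: rat cortical neurons, continuous exposure from day 0, compound renewed at feeds; decrease analyzed versus DMSO.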
# [7] = CCTE_Shafer_MEA_dev_inter_network_spike_interval_mean: CCTE's Neural Network Formation Assay for Mean Inter-network Spike Interval, Shafer Lab (AID 2284047)
# How it was run: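 Primary rat cortical neurons on 16-electrode MEA wells, exposed from plating day 0 through DIV 12, compound renewed at DIV 5 and 9 media changes. Mean interval between network-spike peaks recorded DIV 5, 7, 9, 12; collapsed as trapezoidal AUC, fitted downward versus DMSO.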
# [8] = CCTE_Shafer_MEA_dev_network_spike_number: CCTE's Neural Network Formation Assay for Number of Network Spikes, Shafer Lab (AID 2284048);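 note: synchronized bursts across electrodes counted on days 5 7 9 12 and integrated as AUC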;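 for AC50: fit as a loss of signal meaning fewer network spikes than DMSO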
# How it was run: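 Primary rat cortical neurons on PEI/laminin 48-well MEA plates, dosed from plating day 0 for 12 days, renewed at DIV 5 and 9. Network spike counts recorded DIV 5, 7, 9, 12, collapsed as trapezoidal AUC; DMSO baseline.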
# [9] = CCTE_Shafer_MEA_dev_network_spike_peak: CCTE's Neural Network Formation Assay for Mean Number of Electrodes in Network Spike, Shafer Lab (AID 2284049);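 note: fitted for loss of signal meaning fewer electrodes in network spikes than DMSO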
# How it was run: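 Network-spike peak electrode count from recordings on days 5, 7, 9 and 12 was combined as trapezoidal area under the curve. Rat cortical cultures were treated continuously from plating, with compound renewed at each feed (DIV 5, 9); fits versus DMSO.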
# [10] = CCTE_Shafer_MEA_dev_spike_duration_mean: CCTE's Neural Network Formation Assay for Mean Spike Duration, Shafer Lab (AID 2284051);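 note: mean network spike duration pooled as area under curve over DIV 5 to 12 recordings; potency for a decrease in mean network spike duration versus DMSO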
# How it was run: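 Primary rat cortical neurons on 16-electrode MEA wells (PEI-coated, laminin in plating drop), exposed from plating through DIV 12 with compound renewed at DIV 5 and 9. Mean network-spike duration recorded DIV 5, 7, 9, 12; trapezoidal AUC across days, DMSO baseline.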
# [11] = CCTE_Shafer_MEA_dev_network_spike_duration_std: CCTE's Neural Network Formation Assay for Standard Deviation of Network Spike Duration, Shafer Lab (AID 2284052);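 note: area under curve of spike duration SD across recording days 5 to 12; hits are decreases in network spike duration SD versus DMSO vehicle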
# How it was run: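 Primary rat cortical neurons on PEI-coated 16-electrode MEA wells, exposed from plating day 0 through day 12 with compound renewed at DIV 5 and 9. Network spike duration SD recorded on days 5, 7, 9, 12, collapsed as trapezoidal AUC; loss-of-signal fit versus DMSO.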
# [12] = CCTE_Shafer_MEA_dev_per_network_spike_spike_number_mean: CCTE's Neural Network Formation Assay for Mean Number of Spikes in a Network Spike, Shafer Lab (AID 2284053);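 note: fitted as decrease in spikes per network spike relative to DMSO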
# How it was run: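 Primary rat cortical neurons on 48-well, 16-electrode MEA plates were exposed from plating to DIV 12, with dosing renewed on DIV 5 and 9. Spikes per network spike (0.05 s peak window) were recorded on DIV 5, 7, 9 and 12 and collapsed as trapezoidal AUC versus DMSO.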
# [13] = CCTE_Shafer_MEA_dev_LDH: CCTE's Lactate Dehydrogenase Assay for Cytotoxicity in the Neural Network Formation Assay, Shafer Lab (AID 2284068; active = hit-call score of the fitted dose curve at least 0.9, where 1 is the maximum;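 note: exposure for twelve days from plating with re-dosing on DIV 5 and 9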)
# How it was run: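 Primary rat cortical neurons were plated on PEI/laminin MEA plates and exposed from day 0 for twelve days, with compound renewed at DIV 5 and 9. Cytotoxicity was determined by spectrophotometric LDH assay relative to DMSO.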
# [14] = CCTE_Shafer_MEA_dev_AB: CCTE's Alamar Blue Assay for Cytotoxicity in the Neural Network Formation Assay, Shafer Lab (AID 2284083; active = hit-call score of the fitted dose curve at least 0.9, where 1 is the maximum;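 note: twelve days of exposure from plating with re-dosing on DIV 5 and 9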)
# How it was run: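 Primary rat cortical neurons on PEI-coated 48-well MEA plates, 1.5 x 10^5 cells/well in laminin drop; compound exposure from day 0 of plating for twelve days, renewed at medium changes on DIV 5 and 9. Viability read as resazurin reduction by fluorescence, relative to DMSO.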
# [15] = CCTE_Shafer_MEA_dev_correlation_coefficient_mean: CCTE's Neural Network Formation Assay for Mean Correlation Coefficient, Shafer Lab (AID 2284093);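 note: well mean pairwise spike train correlation integrated as AUC over recording days 5 to 12; potency fitted for loss of correlation relative to DMSO vehicle wells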
# How it was run: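 Spontaneous activity recorded on days 5, 7, 9 and 12 post-plating; pairwise spike correlations are averaged across active electrodes and collapsed to an area-under-curve. Rat cortical cultures are dosed from plating through 12 days, with compound renewed at media changes.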
# [16] = IUF_NPC1b_proliferation_BrdU_72hr: Leibniz Research Institute for Environmental Medicine (IUF) 72-hour Neural Progenitor Cell Bromodeoxyuridine (BrdU) Proliferation Assay (NPC1b) (AID 2284207)
# How it was run: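 BrdU luminescence ELISA quantified DNA synthesis over the last 16 h of a 72 h exposure, fitted against DMSO. Primary hNPC spheres from gestational week 16-19 cortex grown with EGF/FGF at 37C, pH 7.2-7.6.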
# [17] = IUF_NPC1a_proliferation_area_72hr: Leibniz Research Institute for Environmental Medicine (IUF) 72-hour Neural Progenitor Cell Proliferation Area Assay (NPC1a) (AID 2284208)
# How it was run: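 Read-out: increase in sphere area over 72 h by automated phase-contrast imaging, fitted in positive direction versus DMSO baseline. One hNPC sphere (0.25-0.35 mm) per well in EGF/FGF medium; growth-factor withdrawal served as positive control.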
# [18] = IUF_NPC1_viability_72hr: Viability Assessment at 72 hours in the Leibniz Research Institute for Environmental Medicine (IUF) Neural Progenitor Cell Proliferation Assay (NPC1) (AID 2284209)
# How it was run: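 Single spheres (0.25-0.35 mm) of human fetal cortex-derived neural progenitor cells were grown in proliferation medium with EGF and FGF at 37C and 5% CO2. They were exposed for 72 h without renewal, and viability was read by alamar blue resorufin fluorescence.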
structure (smiles),measurement,setting,value
CN(C)CCCn1cc(C2=C(c3c[nH]c4ccccc34)C(=O)NC2=O)c2ccccc21,AC50,[1],1.97 µM (active) [middle of 4 runs]
same,AC50,[2],4.52 µM (active) and 2.95 µM (active) and 5 µM (active)
same,AC50,[3],4.2 µM (active) [middle of 4 runs]
same,AC50,[4],1.61 µM (active) [middle of 4 runs]
same,outcome,[5],inactive
same,outcome,[6],inactive
same,outcome,[7],inactive
same,AC50,[8],264 nM (active) and 467 nM (active) and 1.58 µM (active)
same,outcome,[8],inactive
same,AC50,[9],3.8 µM (active) and 3.08 µM (active) and 5 µM (active)
same,AC50,[10],6.41 µM (active) and 5 µM (active) and 3.28 µM (active)
same,outcome,[11],inactive
same,AC50,[12],1.61 µM (active) and 2.57 µM (active) and 5 µM (active)
same,AC50,[13],7.97 µM (active)
same,AC50,[14],7.86 µM (active) [middle of 4 runs]
same,AC50,[15],3.16 µM (active) [middle of 4 runs]
same,AC50,[16],0.263 µM (active)
same,AC50,[17],11.6 µM (active)
same,outcome,[18],inactive
